Test results reported in PubChem BioAssay (NCI).
Compounds without any hit were thinned out: in the full panel of roughly 79,000, 15% have a hit. Activity calls are given as the source filed them. No stated cut-off is given here; in the data, active means growth inhibition above about 70%; inactive means the rest.

Key:
[1] = NCI Yeast Anticancer Drug Screen. Data for the rad50 strain (AID 155);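 further: 0% = growth of vehicle-only cultures of the same strain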; details: S. cerevisiae rad50 strain growth inhibition; at 50.0 µM; stronger effect = higher value
Procedure, shortened: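 Inhibition values express reduced yeast growth in compound-treated cultures relative to vehicle-treated controls.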

[2] = NCI Yeast Anticancer Drug Screen. Data for the mec2-1 strain (AID 157); details: S. cerevisiae mec2-1 strain, at 50.0 µM, stronger effect = higher value
Procedure, shortened: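 Each compound was tested on mec2-1 yeast, a strain altered in DNA damage repair or cell cycle control. Growth inhibition is reported relative to vehicle.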

[3] = NCI Yeast Anticancer Drug Screen. Data for the sgs1 mgt1 strain (AID 161);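 further: 0% = growth of cultures given vehicle only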; details: S. cerevisiae sgs1 mgt1 strain, at 50.0 µM, stronger effect = higher value
Procedure, shortened: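 Mutant yeast exposed to compound; growth scored against vehicle-only wells.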

[4] = NCI Yeast Anticancer Drug Screen. Data for the cln2 rad14 strain (AID 165);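 further: 0% = growth equal to vehicle treated cultures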; details: S. cerevisiae cln2 rad14 strain, at 50.0 µM, stronger effect = higher value
Procedure, shortened: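 Test compounds were added to cln2 rad14 yeast cultures; inhibition of growth was then determined by comparison with vehicle treatment.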

[5] = NCI Yeast Anticancer Drug Screen. Data for the bub3 strain (AID 167); details: S. cerevisiae bub3 mutant strain, at 50.0 µM, stronger effect = higher value
Procedure, shortened: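 Steps: expose the mutant yeast strain to compound; grow alongside vehicle-treated cultures; measure growth; express inhibition against the vehicle cultures.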

[6] = NCI Yeast Anticancer Drug Screen. Data for the mlh1 rad18 strain (AID 175); details: S. cerevisiae mlh1 rad18 strain growth inhibition; at 50.0 µM; stronger effect = higher value
Procedure, shortened: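 Inhibition values reflect reduced growth of mutant yeast versus vehicle-treated controls following compound exposure; the mutations affect DNA damage repair.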

Measured: growth inhibition

O1[SiH]2[SiH]3O[SiH]3[SiH]3O[SiH]3[SiH]12 (stereo unspecified)
inactive: [1] -16.8% | [2] -11.7% | [3] -8.2% | [4] -16.6% | [5] -4.35% | [6] -26.6%

Oc1ccc2ccccc2c1/C=N/N=C/c1c(O)ccc2ccccc12
inactive: [1] 31.4% | [2] -14.6% | [3] 53.8% | [4] 20.9% | [5] 6.4% | [6] 3.8%

O/N=C1\CCC2CCCCC12 (stereo unspecified)
inactive: [1] 27.5% | [2] 14.5% | [3] 2.55% | [4] 19.1% | [5] 1.05% | [6] 24.9%

O=C1/C(=C/c2ccc3c(c2)OCO3)CCC1CN1CCOCC1 (stereo unspecified)
active: [1] 91.2% | [2] 94.1% | [3] 90.8% | [4] 92.7% | [5] 90.2% | [6] 90.5%

Cc1nc(Nc2ccc([N+](=O)[O-])cc2)sc1C(=O)/C=C/c1ccc(N(C)C)cc1
inactive: [1] 5.1% | [2] -6.85% | [3] 5.6% | [4] 16.2% | [5] 18.6% | [6] -1.1%

CCC(c1ccc(N(C)C)cc1)c1ccc(N(C)C)cc1
inactive: [1] 3.8% | [2] -48.9% | [3] 1.6% | [4] 8.35% | [5] 0.05% | [6] 4.2%

Fc1ccc(C2(c3ccc(F)cc3)CCCO2)cc1
inactive: [1] 4.4% | [2] -22.4% | [3] -6.15% | [4] 25.7% | [5] -4.1% | [6] 6.2%

CCCCC(=O)Nc1ccc(S(=O)(=O)O)c(N=NC2C(=O)N(c3ccccc3)N=C2C)c1 (stereo unspecified)
inactive: [1] 27.1% | [2] -10.6% | [3] 5.6% | [4] -13% | [5] -3% | [6] 15%

COc1ccc(OC)c(NCC(=O)Nn2cnc3ccc(S(=O)(=O)Nc4cc(OC)ccc4OC)cc3c2=O)c1
inactive: [1] 36.9% | [2] 12.7% | [3] 27.6% | [4] 20.9% | [5] 50.8% | [6] 37.1%

CCOC(N)=C(C#N)C#N
inactive: [1] 12.6% | [2] 15.1% | [3] 3.45% | [4] 21.4% | [5] 23.1% | [6] 11.8%

OCCSCCCCCCSCCO
inactive: [1] 6.95% | [2] 1.7% | [3] 5.85% | [4] 10.6% | [5] 2.7% | [6] 5.8%

NC(=O)c1ccc([N+](=O)[O-])cc1
inactive: [1] 6% | [2] -5.15% | [3] 27.1% | [4] -24.8% | [5] -1.4% | [6] 15.3%

CC(=O)Nc1cccc2c(OC(C)=O)cccc12
inactive: [1] 15.1% | [2] -20.9% | [3] -19.7% | [4] -50% | [5] 7.6% | [6] -4.1%

Cc1cc2c(cc1Cl)SSc1cc(Cl)c(C)cc1S(=O)(=O)Nc1nc(N)nn1C(O)n1nc(N)nc1NS2(=O)=O
inactive: [1] 7.65% | [2] 11.4% | [3] 9.1% | [4] 20.7% | [5] 30.4% | [6] 0.45%

CCOC(=N)Cc1ccccc1
inactive: [1] 3.7% | [2] 21.1% | [3] 4.6% | [4] -10.8% | [5] 23.4% | [6] -27.9%

COc1cc2c(C)cc(=O)oc2c(OCC(O)CN2CCCC2)c1OC (stereo unspecified)
inactive: [1] -0.75% | [2] 14% | [3] -5.75% | [4] 1.35% | [5] -4.35% | [6] -5.25%

CCCCn1cnc2ccc(N)cc2c1=O
inactive: [1] -1.7% | [2] 1.85% | [3] 15.3% | [4] -1.7% | [5] 16.2% | [6] 2%

Cc1nc(N)[nH]c(=O)c1-n1nnc2ccccc2c1=O
inactive: [1] 0.15% | [2] 17.1% | [3] 14.1% | [4] -2.1% | [5] 0.9% | [6] -4.1%

COc1ccc(/C(N)=N/OCc2ccc(C#N)cc2)cc1
inactive: [1] -13.5% | [2] -21.4% | [3] -3.2% | [4] 10.3% | [5] 20.7% | [6] -25.8%

CC(C)(C#N)C(C)(C)c1cnc2ccccc2c1
inactive: [1] 15.2% | [2] -7.15% | [3] -9.4% | [4] -52.5% | [5] -2.25% | [6] -12.4%

CCC(C)(O)c1cnc(CC(C)C)c(=O)n1O (stereo unspecified)
inactive: [1] 55.5% | [2] 32.9% | [3] 43.3% | [4] 38.7% | [5] 38.4% | [6] 52.2%

CN1C(=O)C(n2[nH]c(=O)n(-c3ccccc3)c2=O)C(=O)N(C)C1=O
inactive: [1] 11.8% | [2] 12.7% | [3] -6.55% | [4] -23.1% | [5] 16.9% | [6] 22.9%

S=C(Nc1ccccc1)N1CCN(c2ccccc2Cl)CC1
inactive: [1] 10.7% | [2] -1.65% | [3] 8.25% | [4] -33.9% | [5] -2.15% | [6] 13.1%

C=C(C)CC(O)CCCCC (stereo unspecified)
inactive: [1] 15.1% | [2] -5.85% | [3] 19.7% | [4] -33.9% | [5] 17.3% | [6] -13.3%

C[N+](C)(C)C12CCCC1S(=O)(=O)C2 (stereo unspecified)
inactive: [1] 4.95% | [2] 4.25% | [3] 9.3% | [4] -7.5% | [5] -7.45% | [6] 16.6%

COc1c2occc2c(CC(O)C(C)(C)O)c2ccc(=O)oc12 (stereo unspecified)
inactive: [1] 13.4% | [2] -20.7% | [3] 14.8% | [4] -6.75% | [5] -3.75% | [6] -13.2%

CC1(C)/C(=N\NC(N)=O)C2CCC1C2 (stereo unspecified)
inactive: [1] -19.9% | [2] -25.6% | [3] 2.65% | [4] -4.05% | [5] -11.6% | [6] -16.9%

CC(O)C(C)(C)[N+](=O)[O-] (stereo unspecified)
inactive: [1] 0.45% | [2] -1.55% | [3] -7% | [4] -4.25% | [5] 2.8% | [6] 1.75%

CC(C)=CCc1c(O)ccc(C(=O)[C@H]2C(c3ccc(O)cc3O)CC(C)=C[C@@H]2c2c(O)cc(O)c3c(=O)c(CC=C(C)C)c(-c4ccc(O)cc4O)oc23)c1O (stereo partly specified)
active: [1] 88.4% | [2] 90% | [3] 92% | [4] 89% | [5] 90.2% | [6] 89.8%

C=Cc1ccccc1N=NC(C(=O)OC)=P(c1ccccc1)(c1ccccc1)c1ccccc1
inactive: [1] -24.2% | [2] 20.9% | [3] -1.2% | [4] -6.75% | [5] -4.05% | [6] -10.9%

NC(=O)C(Cl)=C(Cl)Cl
inactive: [1] 2.85% | [2] 10.4% | [3] -2% | [4] -4.75% | [5] -4.8% | [6] 1.65%

Cc1ccc2ccc(-c3cc4ccccc4s3)nc2c1
inactive: [1] -12.2% | [2] -9.75% | [3] -1.5% | [4] -81.8% | [5] -9.5% | [6] -6.1%

CCCCCCCCCCCCCCCCS
inactive: [1] -2.15% | [2] -16.4% | [3] 17.6% | [4] -6.6% | [5] 6.6% | [6] -4.8%

O=[N+]([O-])c1ccc(N=C(Nc2ccc([N+](=O)[O-])cc2)c2ccccc2)cc1
inactive: [1] 12.1% | [2] -16.2% | [3] -1.6% | [4] -33.6% | [5] -12.6% | [6] -14.5%

CN(C)CC1CC(O)C(CN(C)C)CC1O (stereo unspecified)
inactive: [1] -6.2% | [2] -13.4% | [3] -20.2% | [4] -6.15% | [5] -6.25% | [6] -8.95%

CC12CC(=O)OC(Cc3ccccc31)O2 (stereo unspecified)
inactive: [1] -50.4% | [2] -27.1% | [3] -51.7% | [4] -1.25% | [5] -63.6% | [6] -40.5%

COc1cc(C2CC(C)(OC)Oc3cc4c(cc32)OCO4)cc(OC)c1OC (stereo unspecified)
inactive: [1] 42.5% | [2] -2.6% | [3] 2.7% | [4] 19.8% | [5] 19.3% | [6] 20.2%

CC1OCC2OC(C)OC(C(C3C(=O)CC(C)(C)CC3=O)C3C(=O)CC(C)(C)CC3=O)C2O1 (stereo unspecified)
inactive: [1] 17.4% | [2] 6.3% | [3] 19.2% | [4] -8.3% | [5] 26.2% | [6] 22.8%

Cc1ccc(S(=O)(=O)/N=C/[N-][n+]2cccc(C)c2)cc1
inactive: [1] 3.6% | [2] 8.8% | [3] 4.4% | [4] -14.6% | [5] 0.45% | [6] -4.2%

CCOC(=O)C(F)C(C)=O (stereo unspecified)
inactive: [3] 56.2%
active: [1] 92% | [2] 94.5% | [4] 97.4% | [5] 99.5% | [6] 91.8%

O=C1OC(=O)C2=C1CCCC2
inactive: [1] 8.05% | [2] -18.9% | [3] 18.8% | [4] -1.15% | [5] -18% | [6] 6.7%
